Most compounds without a hit are left out; they make up all but 1.2% or so of the library.
SRC1 inh = SRC1 coactivator transcriptional activity inhibitors, primary screen, cell-based, luminescence. HEK293 GAL4-SRC1 luciferase reporter. inhibition, % at 3.6 µM. 360,000 tested, 0.12% active. AID 588354, 2011;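 active = inhibition above the campaign mean plus 3 SD, with each screening campaign given its own cutoff, cut at about 60% in these data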;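 note: 0% = DMSO treated cells and 100% = gossypol at 36 µM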
Gli-Sufu antag = Gli-Sufu pathway antagonists, primary screen, luciferase luminescence, Sufu-KO-LIGHT cells, uHTS. AID 588413, 2011. Sufu-KO-LIGHT fibroblasts, Gli luciferase reporter luminescence. inhibition, % at 5 µM. 340,000 tested, 0.74% active;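 active = inhibition above about 55%, limit read from the data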;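 note: 0% = DMSO-treated cells and 100% = wells with medium but no cells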
LRH-1 inv ag = LRH-1 (NR5A2) inverse agonists, primary screen, cell-based, luminescence, HEK293T, StAR-luciferase reporter; LRH-1 transfected, 24 h; inhibition, % at 3.6 µM; 360,000 tested, 0.13% active; AID 602396, 2012;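 active = inhibition above the mean inhibition of all tested compounds plus 3 SD, cut at about 73% in these data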;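 note: 0% = DMSO wells and 100% = reporter-only cells lacking LRH-1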
Target sequence (O00482 whole entry, looked up): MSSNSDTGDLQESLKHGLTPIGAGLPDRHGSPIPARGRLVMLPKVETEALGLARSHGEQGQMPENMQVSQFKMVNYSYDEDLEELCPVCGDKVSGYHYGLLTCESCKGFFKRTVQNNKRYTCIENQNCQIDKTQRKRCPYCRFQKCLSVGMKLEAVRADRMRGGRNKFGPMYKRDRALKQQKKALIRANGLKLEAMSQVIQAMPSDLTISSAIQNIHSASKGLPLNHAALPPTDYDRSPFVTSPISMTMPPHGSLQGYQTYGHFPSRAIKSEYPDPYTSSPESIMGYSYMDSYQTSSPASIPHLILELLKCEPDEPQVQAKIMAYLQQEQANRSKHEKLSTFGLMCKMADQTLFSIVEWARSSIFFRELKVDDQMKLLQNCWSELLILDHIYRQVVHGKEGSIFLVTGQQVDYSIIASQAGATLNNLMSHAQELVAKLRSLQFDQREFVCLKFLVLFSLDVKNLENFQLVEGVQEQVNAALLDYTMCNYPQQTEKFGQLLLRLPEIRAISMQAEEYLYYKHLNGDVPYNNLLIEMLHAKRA
NCOA2 inhibitor = inhibition of GAL4-SRC2 driven luciferase reporter, primary screen, SRC2 inhibitor project, cell-based, luminescence. AID 651957, 2012. HEK293 GAL4-SRC2 luciferase reporter. inhibition, % at 9 µM. Nuclear receptor coactivator 2 (Homo sapiens), Q15596. 370,000 tested, 0.17% active;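 active = inhibition above the mean inhibition of all tested compounds plus 3 SD, set per campaign, cut at about 52% in these data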;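 note: 0% = DMSO treated cells and 100% = cells given Gossypol at 36 µM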
COUP-TFII inh = NR2F2 transcriptional activity inhibitors, primary screen, cell-based, luciferase reporter, HEK293T, luminescence | AID 686940, 2013 | COUP transcription factor 2 (Homo sapiens), P24468 | inhibition, % at 8.6 µM | 370,000 tested, 0.7% active | HEK293T NGFI-A luciferase reporter;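 active = inhibition above a per-plate cutoff, mean inhibition of test wells between control levels plus 3 SD, cut at about 38% in these data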;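 note: cells cotransfected with COUP-TFII expression vector driving the NGFI-A reporter; 0% = median of COUP-TF2 test wells and 100% = reporter-only cells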
NCOA3 inh = SRC3 coactivator transcriptional activity inhibitors, primary screen, cell-based, luminescence; 360,000 tested, 0.17% active; inhibition, % at 3.6 µM; Nuclear receptor coactivator 3 (Homo sapiens), Q9Y6Q9; HEK293 GAL4-SRC3 luciferase reporter;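 active = inhibition above a per-campaign cutoff, the mean of all compounds plus 3 SD, cut at about 60% in these data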;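 note: 0% = DMSO-treated cells and 100% = gossypol-treated cells at 36 µM; higher means less SRC3-driven luciferase light from the GAL4 reporter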
* marks the source's active call; other numbers are inactive results; nt = no result given.

SMILES	SRC1 inh	Gli-Sufu antag	LRH-1 inv ag	NCOA2 inhibitor	COUP-TFII inh	NCOA3 inh
O=C(CCl)N=c1sccn1Cc1ccc(Cl)cc1Cl	0	95*	34	20	-9	16
COc1cccc(CNC(=O)C[C@H]2CC[C@H]3[C@@H](COc4ccc(NC(=O)c5cccs5)cc4C(=O)N3C)O2)c1	nt	nt	nt	-25	-3	nt
Cc1ccc2nc(NC(=O)CCCC(=O)O)sc2c1	26	33	17	57*	36	32
COC(=O)[C@H](C(C)C)N(CCc1cn(CC2CCCCC2)nn1)S(=O)(=O)c1ccc(F)cc1Br	nt	nt	nt	-18	14	nt
CCCCCCCCCCCCCCCC[N+](C)(C)CCl	3	58*	-16	1	-2	0
O=C(NCCc1ccccc1)OCc1cn(Cc2ccccc2Cl)nn1	nt	nt	nt	-9	17	nt
Cc1ccc2cccc(NS(=O)(=O)c3ccccc3)c2n1	nt	54	nt	75*	-3	nt
Cc1cc(Cl)n2c(nc3cc(F)c(F)cc32)c1C#N	2	62*	26	26	-57	-3
O=C(Cc1ccccc1)NCCS(=O)(=O)N1CCN(c2ccccc2)CC1	-7	-4	-19	7	18	-6
O=[N+]([O-])c1ccc(O)c(/C=N/Nc2nc3ccccc3[nH]2)c1	17	12	91*	8	-34	64*
O=C1/C(=C/c2ccc(Cl)cc2)SC(=S)N1CCC(=O)N1CCCCC1CCO (stereo not drawn)	17	6	4	11	-2	1
CCCN1CCCCC(NC(=O)c2ccc(Cl)cc2Cl)C1=O (stereo not drawn)	nt	nt	nt	-17	-5	nt
CCN(CC)S(=O)(=O)c1ccc(Cl)c(NC(=O)COC(=O)c2ccc(O)cc2)c1	-17	-9	-27	7	18	14
COC(=O)CC(=O)CC(NS(=O)(=O)c1ccc(C)cc1)c1ccccc1 (stereo not drawn)	nt	nt	nt	-6	1	nt
COc1ccc(C2C(C(=O)Nc3cc(Cl)ccc3F)CCC(=O)N2c2ccc(OC)cc2)cc1 (stereo not drawn)	nt	nt	nt	2	3	nt
C/C(=N\Nc1ncc(Cl)cc1Cl)c1ccccn1	6	76*	-75	nt	nt	24
CCn1cc(CN2CCC(n3nccc3NC(=O)CCOc3ccccc3)CC2)cn1	-14	13	3	6	-16	11
O=C(COC(=O)c1ccc(Sc2ncn[nH]2)c([N+](=O)[O-])c1)Nc1cccc(Cl)c1F	nt	nt	nt	-4	3	nt
CCOC(=O)N=Nc1c2ccccc2c2nc3no[nH]c3nc12	35	97*	6	-19	-8	89*
COC(=O)C1=C(C)N(Cc2ccccc2C(F)(F)F)C(=NCc2cccc(C(F)(F)F)c2)NC1c1ccc(F)cc1 (stereo not drawn)	nt	nt	nt	10	35	nt
O=C(Nc1nc(-c2ccc(S(=O)(=O)N3CCCC3)cc2)cs1)c1cccs1	9	23	-4	15	55*	-58
Nc1c(Cl)ncnc1N/N=C/c1ccccn1	nt	77*	nt	31	2	nt
COC(=O)[C@]12C[C@H](CC(=O)NCc3ccc(C)o3)C(=O)N(Cc3cccc4ccccc34)C1=C[C@H](COCc1ccccc1)O[C@@H]2C	nt	nt	nt	-1	9	nt
COc1cccc(/C=N/Nc2ncnc3scc(-c4ccccc4)c23)c1O	85*	88*	98*	28	-6	88*
CCOc1ccc(OCCSc2nc3ccccc3[nH]2)cc1	3	6	-7	-9	0	-10
SMILES	SRC1 inh	Gli-Sufu antag	LRH-1 inv ag	NCOA2 inhibitor	COUP-TFII inh	NCOA3 inh
O=C(Nc1ccc(OC(F)F)c(Cl)c1)Nc1ccc2c(c1)OCO2	-13	-5	-42	-31	-19	-6
Cc1ccc(S(=O)(=O)Nc2cccc3cccnc23)c([N+](=O)[O-])c1	-8	61*	-7	-86	-6	-17
CCCCC(=O)NC(c1ccccc1Cl)c1ccc2cccnc2c1O (stereo not drawn)	54	86*	60	32	-8	73*
NC(=O)C(C(=O)/C=C/c1ccc(Cl)cc1)=C1SCCS1	44	3	25	-12	-14	66*
CC(C)C(=O)NC(c1cccc([N+](=O)[O-])c1)c1ccc2cccnc2c1O (stereo not drawn)	17	74*	6	17	-10	20
N#CC1=C(N)C(C#N)(C#N)C(c2cccnc2)C2CC(c3ccccc3)CC=C12 (stereo not drawn)	65*	3	28	nt	nt	62*
COc1cccc2sc(=NC(=O)CCS(=O)(=O)c3ccc(C)cc3)n(C)c12	-1	4	-2	5	-7	-4
OC[C@@H]1CC[C@@H]2O[C@H](CCc3ccc(-c4ccc(F)cc4)cc3)[C@@H](n3cc(C4CC4)nn3)C[C@@H]2O1	nt	nt	nt	-9	3	nt
C=CC[n+]1ccc(/C=C2\C=Cc3cc(C)ccc3N2CC)c2ccccc21	51	88*	86*	nt	nt	73*
O=C(/C=C/c1cn(-c2ccccc2)nc1-c1cccnc1)c1ccco1	2	-2	2	64*	2	8
COc1cc(OC)c2c(-c3cccc(-c4sccc4C(C)=O)c3)cc(=O)oc2c1	-29	67*	-11	17	-8	18
O=S(=O)(c1ccc(F)cc1)N1CCCc2nc(-c3ccccc3)ccc21	nt	nt	nt	-17	-14	nt
O=C(NCc1cccs1)c1nc2c(nnn2Cc2ccccc2Cl)c(=O)[nH]1	43	-3	101*	56*	65*	90*
OCC1OC(n2cnc3c(NCc4ccccc4O)ncnc32)C(O)C1O (stereo not drawn)	35	31	90*	-60	-21	62*
Cc1cc(C)n2c(SCC(C)C)nnc2n1	-2	-9	-29	-30	-9	-17
Cc1cccc(/C=C(\c2nc3ccccc3[nH]2)S(=O)(=O)c2ccccc2)c1	-37	-18	44	64*	33	17
CC(=O)Nc1cccc(-c2cnc(N)c(C(=O)c3cccnc3)n2)c1	79*	-6	75*	nt	nt	78*
Cc1c(C(=O)N(Cc2ccc(F)cc2)C2CCS(=O)(=O)C2)oc2ccccc12 (stereo not drawn)	-30	0	94*	-4	23	19
COc1ccc(/C=C2/SC(=S)N(CCCC(=O)Nc3ccc(O)cc3)C2=O)cc1	21	57*	32	31	20	15
S=C(NN=Cc1ccccn1)N(Cc1ccccn1)Cc1ccccn1	-13	82*	-30	-29	5	-50
Cc1cc(/C=C(\C#N)C(=O)NCc2cccs2)c(C)[nH]1	1	-14	-14	-18	-14	-14

Compound activity as filed in PubChem.
